# Data: PubChem BioAssay (NCATS)
# Records with an inconclusive call do not appear. A call without a number means that no potency is given here. Values without a mark were called inactive. Calls of active or inactive are those of the source. Calls come from the whole dose curve; as a rule, active = well fitted inhibition curve with a large enough effect; inconclusive = small, poorly fitted or top-dose-only effect; inactive = flat fitted curve, though single readings scatter.
# Legend:
# P94_40 = assay: qHTS profiling for inhibitors of Plasmodium falciparum proliferation (AID 504749); details: P. falciparum in erythrocytes, SYBR Green DNA, 72 h; series mostly up to 28.7 µM
# Outline: (§1)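 Three-day growth assay of blood-stage parasites in erythrocytes (0.3% parasitemia, 2.5% hematocrit) at 37 C, 5% CO2, quantified by SYBR Green DNA staining after overnight detergent lysis.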
# PC15 = assay: as above; details: P. falciparum in erythrocytes, SYBR Green DNA, 72 h; series mostly up to 28.7 µM
# Outline: as §1
# PC49 = assay: as above; details: P. falciparum in erythrocytes, SYBR Green DNA, 72 h; series mostly up to 28.7 µM
# Outline: as §1
# TAB165 = assay: as above; details: P. falciparum in erythrocytes, SYBR Green DNA, 72 h; series mostly up to 28.7 µM
# Outline: as §1
# W2 = assay: as above; details: P. falciparum in erythrocytes, SYBR Green DNA, 72 h; series mostly up to 28.7 µM
# Outline: as §1
# CRL-7250 = normal cell line; assay: Cytotoxic Profiling of Annotated Libraries Using Quantitative High-Throughput Screening (AID 1296008); details: Five cell lines viability, CellTiter-Glo ATP luminescence, 48-72 h; max response: stronger effect = lower value
# Outline: (§2)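 Cytotoxicity was measured as CellTiter-Glo ATP luminescence, read after 10 min at room temperature. Compound treatment of the cells lasted 48 or 72 hr at 37 degrees Celsius in a qHTS format.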
# HaCat [1] = assay: as above; details: Five cell lines viability, CellTiter-Glo ATP luminescence, 48-72 h; max response: stronger effect = lower value
# Outline: as §2
# KB-3-1 = assay: as above; details: Five cell lines viability, CellTiter-Glo ATP luminescence, 48-72 h; max response: stronger effect = lower value
# Outline: as §2
# NIH3T3 = assay: as above; details: Five cell lines viability, CellTiter-Glo ATP luminescence, 48-72 h; max response: stronger effect = lower value
# Outline: as §2
# HACAT [2] = assay: qHTS assay to identify novel small-molecules to repurpose for Merkel cell carcinoma treatment (AID 1296009); details: MCC and control cell lines, CellTiter-Glo viability, 72 h; at 44.8 µM (top of the series) unless noted
# Outline: (§3)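 After compound transfer in DMSO, plates were kept 72 hr at 37 degree celsius. Luminescent ATP signal from CellTiter-Glo served as viability measure, normalized against DMSO and no-cell controls.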
# MCC-13 = assay: as above; details: MCC and control cell lines, CellTiter-Glo viability, 72 h; series mostly up to 46 µM
# Outline: as §3
# MCC-26 = assay: as above; details: MCC and control cell lines, CellTiter-Glo viability, 72 h; series mostly up to 46 µM
# Outline: as §3
# MKL-1 = assay: as above; details: MCC and control cell lines, CellTiter-Glo viability, 72 h; series mostly up to 46 µM
# Outline: as §3
# PAD = assay: qHTS profiling for inhibitors of Plasmodium falciparum proliferation (AID 504749); details: P. falciparum in erythrocytes, SYBR Green DNA, 72 h; series mostly up to 28.7 µM
# Outline: as §1
# PC26 = assay: as above; details: P. falciparum in erythrocytes, SYBR Green DNA, 72 h; series mostly up to 28.7 µM
# Outline: as §1
# SC27B = assay: as above; details: P. falciparum in erythrocytes, SYBR Green DNA, 72 h; series mostly up to 28.7 µM
# Outline: as §1
# TAB109 = assay: as above; details: P. falciparum in erythrocytes, SYBR Green DNA, 72 h; series mostly up to 28.7 µM
# Outline: as §1
# TAB113 = assay: as above; details: P. falciparum in erythrocytes, SYBR Green DNA, 72 h; series mostly up to 28.7 µM
# Outline: as §1
# HEK293 = assay: Cytotoxic Profiling of Annotated Libraries Using Quantitative High-Throughput Screening (AID 1296008); details: Five cell lines viability, CellTiter-Glo ATP luminescence, 48-72 h; max response: stronger effect = lower value
# Outline: as §2
# HEK293T = assay: qHTS assay to identify novel small-molecules to repurpose for Merkel cell carcinoma treatment (AID 1296009); details: MCC and control cell lines, CellTiter-Glo viability, 72 h; at 44.8 µM (top of the series) unless noted
# Outline: as §3
# Note: nearly all actives have a fitted effect of over 60% in size.
# Potency is the fitted concentration of half-maximal effect.
smiles,measurement,setting,value
CN(C)CC/C=C1\c2ccccc2Sc2ccc(Cl)cc21,Potency,P94_40,10 µM (active)
same,Potency,PC15,11.2 µM (active)
same,Potency,PC49,11.2 µM (active)
same,Potency,TAB165,7.94 µM (active)
same,Potency,W2,2.69 µM (active)
same,max response,CRL-7250,-3.17%
same,outcome,HaCat [1],inactive
same,max response,KB-3-1,-2.56%
same,max response,NIH3T3,-4.42%
same,outcome,HACAT [2],inactive
same,Potency,MCC-13,inactive
same,Potency,MCC-26,inactive
c1ccc(CNCCNCc2ccccc2)cc1,Potency,PC49,3.55 µM (active)
same,Potency,W2,4.26 µM (active)
same,max response,CRL-7250,-8.49%
same,outcome,HaCat [1],inactive
same,max response,KB-3-1,-3.68%
same,outcome,HACAT [2],inactive
same,Potency,MCC-13,inactive
same,Potency,MCC-26,inactive
same,Potency,MKL-1,inactive
CC1(C)O[C@@H]2C[C@H]3[C@@H]4CCC5=CC(=O)CC[C@]5(C)[C@@]4(F)[C@@H](O)C[C@]3(C)[C@]2(C(=O)CCl)O1,max response,CRL-7250,2.38%
same,outcome,HaCat [1],inactive
same,max response,KB-3-1,33.4%
same,max response,NIH3T3,-10.1%
same,outcome,HACAT [2],inactive
same,Potency,MCC-13,inactive
same,Potency,MCC-26,inactive
same,Potency,MKL-1,inactive
COC1=CC(=O)C[C@@H](C)[C@]12Oc1c(Cl)c(OC)cc(OC)c1C2=O,Potency,P94_40,inactive
same,Potency,PAD,inactive
same,Potency,PC15,inactive
same,Potency,PC26,inactive
same,Potency,PC49,inactive
same,Potency,SC27B,inactive
same,Potency,TAB109,inactive
same,Potency,TAB113,inactive
same,Potency,TAB165,inactive
same,Potency,W2,inactive
same,outcome,CRL-7250,inactive
same,Potency,HaCat [1],23.7 µM (active)
same,max response,KB-3-1,-57.5%
same,Potency,MCC-13,inactive
same,Potency,MCC-26,inactive
O=C1[C@H]2CCCC[C@H]2C(=O)N1CCCCN1CCN(c2nsc3ccccc23)CC1,Potency,P94_40,inactive
same,Potency,PAD,inactive
same,Potency,PC49,inactive
same,Potency,SC27B,inactive
same,Potency,TAB109,inactive
same,Potency,TAB113,inactive
same,Potency,W2,15.1 µM (active)
same,outcome,CRL-7250,inactive
same,max response,HaCat [1],-5.6%
same,max response,KB-3-1,2.4%
same,max response,NIH3T3,2.44%
same,Potency,MCC-13,inactive
same,Potency,MCC-26,inactive
same,Potency,MKL-1,inactive
CC(=O)[C@H]1CC[C@H]2[C@@H]3C[C@H](C)C4=CC(=O)CC[C@]4(C)[C@H]3[C@@H](O)C[C@]12C,outcome,CRL-7250,inactive
same,max response,HaCat [1],-3.2%
same,max response,KB-3-1,30.5%
same,outcome,NIH3T3,inactive
same,Potency,MCC-13,inactive
same,Potency,MCC-26,inactive
same,Potency,MKL-1,inactive
CCN(CCCc1ccccc1)CCCc1ccccc1,Potency,PAD,inactive
same,Potency,PC15,inactive
same,Potency,PC26,inactive
same,Potency,PC49,inactive
same,Potency,SC27B,inactive
same,Potency,W2,1.28 µM (active)
same,outcome,CRL-7250,inactive
same,max response,HaCat [1],0.9%
same,max response,KB-3-1,-18.5%
same,Potency,MCC-13,inactive
same,Potency,MKL-1,inactive
CCOc1ccc2nc3cc(N)ccc3c(N)c2c1,Potency,P94_40,5.62 µM (active)
same,Potency,PAD,7.08 µM (active)
same,Potency,PC15,10 µM (active)
same,Potency,PC49,7.94 µM (active)
same,Potency,SC27B,7.94 µM (active)
same,Potency,TAB109,3.98 µM (active)
same,Potency,TAB113,4.47 µM (active)
same,Potency,TAB165,10 µM (active)
same,Potency,W2,3.38 µM (active)
same,Potency,CRL-7250,11.9 µM (active)
same,max response,HaCat [1],-2.56%
same,max response,KB-3-1,-2.82%
same,Potency,MKL-1,5.96 µM (active)
CC(=O)OCC(=O)[C@@]12N=C(C)O[C@@H]1C[C@H]1[C@@H]3CCC4=CC(=O)C=C[C@]4(C)[C@H]3[C@@H](O)C[C@@]12C,outcome,HEK293,inactive
same,outcome,HaCat [1],inactive
same,max response,KB-3-1,7.15%
same,max response,NIH3T3,-1.08%
same,outcome,HACAT [2],inactive
same,outcome,HEK293T,inactive
same,Potency,MCC-13,inactive
same,Potency,MKL-1,inactive
O=C(CCCN1CCC(O)(c2ccc(Br)cc2)CC1)c1ccc(F)cc1,Potency,PC49,0.398 µM (active)
same,Potency,SC27B,inactive
same,Potency,TAB109,3.16 µM (active)
same,Potency,W2,1.44 µM (active)
same,max response,CRL-7250,2.7%
same,max response,HaCat [1],-2.82%
same,max response,KB-3-1,3.87%
same,Potency,MCC-26,inactive
same,Potency,MKL-1,inactive
C[C@]12CCC(=O)C=C1[C@@H]1C[C@@H]1[C@H]1[C@@H]3[C@@H]4C[C@@H]4[C@@]4(CCC(=O)O4)[C@@]3(C)CC[C@@H]12,outcome,CRL-7250,inactive
same,max response,HaCat [1],-9.08%
same,max response,NIH3T3,-5.26%
same,Potency,MCC-13,inactive
same,Potency,MCC-26,inactive
same,Potency,MKL-1,inactive
